Some test systems named below: DU-145 prostate; K-562 leukemia; MALME-3M melanoma; MDA-MB-231 breast; RXF 393 renal; SF-268 CNS; SF-295 CNS; SF-539 CNS; UACC-257 melanoma; M14 melanoma; HCT-15 colon; HT29 colon; SNB-75 CNS; SNB-19 CNS; U251 CNS; PC-3 prostate; SK-MEL-5 melanoma; UACC-62 melanoma; LOX IMVI melanoma.
Holding throughout (experiment): NCI-60 one-dose screen, 48 h (100 = growth as untreated, 0 = no growth, -100 = all killed)
Common to all, as to conditions: 10 µM unless noted

Each structure is given as a SMILES string. This is part of a sample that, as a whole, favours compounds with a hit. Of some 83,000 tested, about 20% had one in any assay.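 Assay: single dose, 48 h. Readout: percent growth (0 = no net growth; negative = cell death). Active: <10.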 Unmarked numbers belong to inactive results. Active and inactive are the calls of the source.

`COc1c(-c2cc(-c3ccc(C)o3)[nH]c(=O)n2)c(O)cc2occc12`: the growth in the test on DU-145 prostate is 78.2%; with K-562 leukemia, 16.8%; with MALME-3M melanoma, 69.2%; with MDA-MB-231 breast, 70.8%; in the test with RXF 393 renal, 56.3%; with SF-268 CNS it was 69.8%. For the same molecule, the growth is 77.6% in the test on SF-295 CNS; 69.9% in the test on SF-539 CNS; 78.7% with UACC-257 melanoma; 44.7% with M14 melanoma; 32.6% with HCT-15 colon; 96% in the test on HT29 colon. In addition, the growth with SNB-75 CNS is 50%; in the test on SNB-19 CNS, 65.9%; in the test with U251 CNS, 63.5%; with PC-3 prostate it was 69.4%; in the test on SK-MEL-5 melanoma, 76.8%; with UACC-62 melanoma, 48.1%. Moreover, the growth in the test on LOX IMVI melanoma is 58.2%.

Consider `COc1cc2nccc(Oc3ccc(NC(=O)C4(C(=O)Nc5ccc(F)cc5)CC4)cc3)c2cc1O`, for which the growth with DU-145 prostate is 77.7%; in the test with K-562 leukemia it was 9.3% (active); in the test with MALME-3M melanoma it was 64%; in the test with MDA-MB-231 breast, 71%; in the test on RXF 393 renal, 58.5%; in the test with SF-268 CNS, 65.8%. For the same molecule, the growth is 35.2% with SF-295 CNS; 24.5% with SF-539 CNS; 71.5% in the test with UACC-257 melanoma; 49.5% in the test on M14 melanoma; 61.8% in the test with HCT-15 colon; 95.1% in the test on HT29 colon. Besides, the growth in the test with SNB-75 CNS was 34%; in the test with SNB-19 CNS it was 82%; with U251 CNS it was 66%; in the test with PC-3 prostate it was 57.1%; with SK-MEL-5 melanoma, 66.4%; in the test with UACC-62 melanoma, 34.8%. In the test with LOX IMVI melanoma, the growth was 39.8%.

Turning to `CN1CCN(Cc2ccc(NC(=O)c3cnc(F)c(C#Cc4cnc(N)c5ncccc45)c3)cc2C(F)(F)F)CC1`, the growth in the test on DU-145 prostate was 30.5%; with K-562 leukemia, 1.55% (active); in the test with MALME-3M melanoma it was -43.1% (active); in the test with MDA-MB-231 breast, -25.7% (active); in the test with RXF 393 renal, -0.985% (active); with SF-268 CNS, 28.6%. The growth is 48.2% with SF-295 CNS; 9.63% (active) with SF-539 CNS; 13.5% in the test on UACC-257 melanoma; -56.4% (active) in the test with M14 melanoma; 14.9% in the test with HCT-15 colon; 6.84% (active) in the test with HT29 colon. In addition, the growth with SNB-75 CNS is 32.7%; in the test on SNB-19 CNS, 52.8%; in the test on U251 CNS, 20.8%; in the test on PC-3 prostate, 29.9%; in the test on SK-MEL-5 melanoma, 8.81% (active); with UACC-62 melanoma, -4.67% (active). Moreover, the growth with LOX IMVI melanoma was 1.54% (active).

Turning to `COc1cccc2nc(Nc3cccc(NC(=O)c4cc(N5CCOCC5)cc(C(F)(F)F)c4)c3)ccc12`, the growth with DU-145 prostate is 59.9%; in the test on K-562 leukemia, 45%; with MALME-3M melanoma, 91.3%; in the test on MDA-MB-231 breast, 93.3%; in the test with RXF 393 renal, 51.4%; in the test with SF-268 CNS, 59.9%. The growth in the test on SF-295 CNS was 58.4%; with SF-539 CNS, 82%; with UACC-257 melanoma, 57.1%; in the test on M14 melanoma, 52.5%; in the test with HCT-15 colon, 48.2%; with HT29 colon it was 43.4%. Besides, the growth is 50.1% in the test with SNB-75 CNS; 74.6% in the test with SNB-19 CNS; 50.6% in the test with U251 CNS; 36.8% in the test with PC-3 prostate; 42.7% in the test on SK-MEL-5 melanoma; 71.4% in the test on UACC-62 melanoma. Moreover, the growth in the test on LOX IMVI melanoma is 56%.

In the case of `CCN1CCN(Cc2ccc(NC(=O)c3nc4ccc5[nH]ncc5c4c4c3CCCC4)cc2C(F)(F)F)CC1`, the growth was -57.8% (active) with DU-145 prostate; -44.5% (active) with K-562 leukemia; -79.3% (active) in the test with MALME-3M melanoma; -72.1% (active) in the test on MDA-MB-231 breast; -87.4% (active) with RXF 393 renal; 27.4% in the test on SF-268 CNS. The growth in the test with SF-295 CNS is -54.2% (active); with SF-539 CNS, -93.7% (active); in the test on UACC-257 melanoma, -63.9% (active); in the test with M14 melanoma, -75.4% (active); in the test with HCT-15 colon it was -47.8% (active); with HT29 colon, -74.3% (active). The growth was 80.8% in the test with SNB-75 CNS; 13.9% in the test on SNB-19 CNS; -85.7% (active) in the test on U251 CNS; 19.8% in the test on PC-3 prostate; -75.3% (active) in the test on SK-MEL-5 melanoma; -68.7% (active) with UACC-62 melanoma. In addition, the growth with LOX IMVI melanoma is -94.6% (active).

For `COc1ccc(-c2cn(-c3cccc(C(=O)/C=C/c4ccc(O)c(OC)c4)c3)c(=O)[nH]2)cc1`, the growth in the test on DU-145 prostate was 6.8% (active); with K-562 leukemia, 25.7%; with MALME-3M melanoma, 72.5%; in the test with MDA-MB-231 breast, 38.9%; in the test on RXF 393 renal, -60.9% (active); in the test on SF-268 CNS it was 19.1%. Further, the growth in the test on SF-295 CNS was 15.2%; in the test with SF-539 CNS it was 10.5%; in the test with UACC-257 melanoma, 40.3%; in the test on M14 melanoma, 51%; in the test on HCT-15 colon it was 8.88% (active); in the test on HT29 colon it was -21.6% (active). Besides, the growth in the test with SNB-75 CNS is 1.36% (active); in the test on SNB-19 CNS, 67.4%; in the test on U251 CNS, 4.66% (active); with PC-3 prostate, 20.2%; with SK-MEL-5 melanoma it was 22.7%; with UACC-62 melanoma it was 40.8%. Moreover, the growth in the test on LOX IMVI melanoma was -13.9% (active).

Turning to `COc1ccc(NC(=O)/C=C/c2ccc(NC(=O)N3CCCC3)cc2)cn1`, the growth with DU-145 prostate was 106%; in the test with K-562 leukemia it was 99.4%; in the test with MALME-3M melanoma, 96.8%; with MDA-MB-231 breast, 97.5%; in the test on RXF 393 renal it was 109%; in the test on SF-268 CNS it was 101%. In addition, the growth in the test with SF-295 CNS was 99.8%; with SF-539 CNS it was 97%; with UACC-257 melanoma, 103%; with M14 melanoma it was 103%; with HCT-15 colon, 94.1%; in the test on HT29 colon it was 106%. Further, the growth in the test on SNB-75 CNS is 102%; in the test with SNB-19 CNS, 102%; in the test on U251 CNS, 98.6%; with PC-3 prostate, 96.5%; with SK-MEL-5 melanoma, 99.8%; with UACC-62 melanoma it was 101%. In the test with LOX IMVI melanoma, the growth is 98.4%.

Turning to `Clc1cn2cc(-c3ccc(Cl)c(Cl)c3Cl)nc2s1`, the growth with DU-145 prostate was 117%; in the test with K-562 leukemia, 92.6%; with MALME-3M melanoma it was 101%; in the test on MDA-MB-231 breast, 98.5%; with RXF 393 renal it was 99.8%; with SF-268 CNS it was 103%. In addition, the growth in the test on SF-295 CNS is -71.5% (active); in the test on SF-539 CNS it was 105%; in the test with UACC-257 melanoma it was 112%; with M14 melanoma it was 95.3%; in the test on HCT-15 colon, 93.9%; in the test with HT29 colon, 112%. For the same molecule, the growth in the test on SNB-75 CNS is 91.4%; in the test with SNB-19 CNS, 99.8%; in the test with U251 CNS, 102%; in the test on PC-3 prostate, 99.9%; in the test on SK-MEL-5 melanoma, 100%; in the test with UACC-62 melanoma, 96.3%. Besides, the growth in the test with LOX IMVI melanoma is 99.3%.

Values taken from PubChem BioAssay (NCI).
